The whole screen tested about 39,000 compounds, of which about 3,300 (8.5%) were called active. The sample holds actives, similar compounds and a random draw of the others, so the mix is not that of the screen.
What follows are molecules tested on HepG2 (assay: cytotoxicity call (relative viability < 0.9)). Details: 10 µM.
With `CC(C)NC(=O)N(C)C[C@H]1Oc2ccc(NC(=O)Cc3ccccc3)cc2CC(=O)N([C@H](C)CO)C[C@H]1C` the cytotoxicity call was “inactive”. With `C[C@@H]1CCCCO[C@@H](CN(C)S(=O)(=O)c2ccc(Cl)cc2)[C@H](C)CN([C@@H](C)CO)C(=O)c2cc(NC(=O)CCC(F)(F)F)ccc2O1` the cytotoxicity call was “active”. `C[C@H](CO)N1C[C@H](C)[C@@H](CN(C)C(=O)NC2CCCCC2)OCCCC[C@H](C)Oc2ccc(NS(=O)(=O)c3ccc(F)cc3)cc2C1=O` was tested, and the cytotoxicity call was “inactive”. With `CCCC[C@@H](C)/C=C(C)/C=C(\C)C(=O)NC1=C[C@@](O)(/C=C/C=C/C=C/C(=O)NC2C(=O)CCC2=O)[C@@H]2O[C@@H]2C1=O` the cytotoxicity call was “active”. In the case of `C[C@@H]1CN([C@@H](C)CO)S(=O)(=O)c2ccc(C3=CCCC3)cc2O[C@@H]1CN(C)C(=O)c1cnccn1`, the cytotoxicity call is reported as “inactive”. `Cc1noc(C)c1S(=O)(=O)N(C)C[C@H]1OCCCC[C@H](C)Oc2ccc(NS(C)(=O)=O)cc2C(=O)N([C@@H](C)CO)C[C@@H]1C` was tested, and the cytotoxicity call was “inactive”. In the case of `C[C@@H]1C[C@H]1C(=O)O`, the cytotoxicity call is reported as “inactive”. `C[C@H](CO)N1C[C@H](C)[C@H](CN(C)Cc2ccc(-c3ccccc3)cc2)Oc2ccc(NS(=O)(=O)c3ccccc3)cc2C1=O` was tested, and the cytotoxicity call was “inactive”. For `COc1cccc(-c2ccc3c(c2)O[C@@H](CN(C)C(=O)C2CCOCC2)[C@H](C)CN([C@@H](C)CO)S3(=O)=O)c1`, the cytotoxicity call was “inactive”. For `CCCN(C)C[C@@H]1OCCCC[C@H](C)Oc2ccc(NC(=O)NC3CCCCC3)cc2C(=O)N([C@@H](C)CO)C[C@@H]1C`, the cytotoxicity call was “inactive”. With `C/C=C/c1cccc(-c2nc(C(=O)NCc3cccc(OC)c3)cc3c2[C@@H](CCO)N([S@](=O)C(C)(C)C)C3)c1` the cytotoxicity call was “inactive”. `CN(C)CCC(c1ccc(Cl)cc1)c1ccccn1.O=C(O)C=CC(=O)O` (stereo unspecified) was tested, and the cytotoxicity call was “active”. With `COc1ccc(C(=O)NCc2ccc(OCCN(C)C)cc2)cc1OC` the cytotoxicity call was “inactive”. In the case of `Cc1noc(C)c1S(=O)(=O)Nc1ccc2c(c1)C(=O)N([C@H](C)CO)C[C@@H](C)[C@@H](CN(C)Cc1ccc(C(F)(F)F)cc1)OCCCC[C@H](C)O2`, the cytotoxicity call is reported as “active”. `C[C@@H]1CN([C@@H](C)CO)C(=O)c2cc(NC(=O)CCN3CCOCC3)ccc2O[C@@H]1CN(C)C(=O)Nc1ccc2c(c1)OCO2` was tested, and the cytotoxicity call was “active”. With `O=C(CN1CCOCC1)NCC[C@H]1CC[C@@H](NS(=O)(=O)c2ccc(Cl)cc2)[C@@H](CO)O1` the cytotoxicity call was “inactive”. `C[C@H](CO)N1C[C@H](C)[C@@H](CN(C)Cc2ccc(C(F)(F)F)cc2)Oc2ccc(NC(=O)Nc3ccccc3)cc2CC1=O` was tested, and the cytotoxicity call was “inactive”. In the case of `Cc1cncc2cccc(S(=O)(=O)N[C@H]3CN[C@H](COC(=O)NCCOCCOCCN)C3)c12`, the cytotoxicity call is reported as “inactive”. In the case of `C[C@@H]1CN([C@@H](C)CO)C(=O)c2cc(NC(=O)CCC(F)(F)F)ccc2O[C@H]1CN(C)Cc1ccc(-c2ccccc2)cc1`, the cytotoxicity call is reported as “active”. `C[C@@H]1CCCCO[C@@H](CN(C)S(=O)(=O)c2cccs2)[C@H](C)CN([C@@H](C)CO)C(=O)c2cc(NC(=O)Nc3cccc4ccccc34)ccc2O1` was tested, and the cytotoxicity call was “inactive”. In the case of `O=C(C[C@H]1CC[C@H]2[C@@H](COC[C@@H](O)CN2S(=O)(=O)c2ccc(Cl)cc2)O1)N[C@@H]1CCN(Cc2ccccc2)C1`, the cytotoxicity call is reported as “active”. In the case of `COc1ccc(S(=O)(=O)Nc2ccc3c(c2)C(=O)N([C@@H](C)CO)C[C@@H](C)[C@@H](CN(C)C(=O)Nc2c(C)noc2C)OCCCC[C@H](C)O3)cc1`, the cytotoxicity call is reported as “inactive”. In the case of `C[C@@H]1CN([C@@H](C)CO)C(=O)c2cc(-c3ccc(C#N)cc3)cnc2O[C@H]1CN(C)C(=O)Nc1ccc(C(F)(F)F)cc1`, the cytotoxicity call is reported as “inactive”. `COc1ccc(NC(=O)N(C)C[C@@H]2Oc3ncc(C#CC(C)C)cc3C(=O)N([C@@H](C)CO)C[C@H]2C)cc1` was tested, and the cytotoxicity call was “inactive”. `COc1ccc(S(=O)(=O)N(C)C[C@@H]2OCCCC[C@H](C)Oc3ccc(NC(=O)Nc4c(C)noc4C)cc3C(=O)N([C@@H](C)CO)C[C@H]2C)cc1` was tested, and the cytotoxicity call was “inactive”. `C[C@@H]1CCCCO[C@@H](CN(C)Cc2ccc3c(c2)OCO3)[C@H](C)CN([C@H](C)CO)C(=O)c2cc(NS(=O)(=O)c3cccs3)ccc2O1` was tested, and the cytotoxicity call was “inactive”. For `CN(C)CC(=O)N[C@@H]1CC[C@H](CCNC(=O)C2CC2)O[C@H]1CO`, the cytotoxicity call was “inactive”. In the case of `C[C@H](CO)N1C[C@H](C)[C@H](CN(C)Cc2ccc(C(F)(F)F)cc2)OCc2ccccc2-c2ccccc2C1=O`, the cytotoxicity call is reported as “inactive”. With `COCC(=O)Nc1ccc2c(c1)C(=O)N(C)[C@H]1CC[C@@H](CC(=O)N3CCc4ccccc4C3)O[C@@H]1CO2` the cytotoxicity call was “inactive”. For `C[C@@H]1CN([C@@H](C)CO)C(=O)c2c(c3ccccc3n2C)-c2ccccc2CO[C@@H]1CN(C)Cc1ccc2c(c1)OCO2`, the cytotoxicity call was “inactive”. `CC(C)(C)NCC(O)c1cc(O)cc(O)c1.O=S(=O)(O)O` (stereo unspecified) was tested, and the cytotoxicity call was “inactive”. For `C[C@@H]1CCCCO[C@H](CN(C)Cc2ccc(Cl)c(Cl)c2)[C@@H](C)CN([C@@H](C)CO)C(=O)c2cc(NC(=O)Nc3ccccc3)ccc2O1`, the cytotoxicity call was “inactive”. With `O=C(CN1CCOCC1)N/N=C/c1ccc([N+](=O)[O-])o1` the cytotoxicity call was “inactive”. In the case of `C[C@H]1CN([C@@H](C)CO)C(=O)c2cccc(NC(=O)CCCCCC(=O)Nc3ccccc3N)c2O[C@H]1CN(C)C(=O)Nc1ccccc1`, the cytotoxicity call is reported as “inactive”. For `O=C(C[C@H]1CC[C@H]2[C@@H](COC[C@@H](O)CN2Cc2cc(F)ccc2F)O1)N[C@@H]1CCN(Cc2ccccc2)C1`, the cytotoxicity call was “inactive”. `COc1ccc(S(=O)(=O)Nc2ccc3c(c2)[C@H]2C[C@H](CC(=O)NCC4CC4)O[C@@H](CO)[C@H]2O3)cc1` was tested, and the cytotoxicity call was “inactive”. For `COc1cccc(NC(=O)C[C@H]2CC[C@H]3[C@@H](COc4ccc(NC(=O)C5CCOCC5)cc4C(=O)N3C)O2)c1`, the cytotoxicity call was “inactive”. In the case of `C[C@@H]1CCCCO[C@H](CN(C)C(=O)Nc2ccc(C(F)(F)F)cc2)[C@H](C)CN([C@@H](C)CO)C(=O)c2cc(NC(=O)c3ccccc3)ccc2O1`, the cytotoxicity call is reported as “inactive”. `COc1ccc(S(=O)(=O)N(C)C[C@H]2Oc3c(NC(=O)NC(C)C)cccc3C(=O)N([C@H](C)CO)C[C@@H]2C)cc1` was tested, and the cytotoxicity call was “inactive”. `C[C@@H]1CN([C@@H](C)CO)C(=O)Cc2cc(NC(=O)Nc3cccc4ccccc34)ccc2O[C@H]1CN(C)CC1CCCCC1` was tested, and the cytotoxicity call was “inactive”. In the case of `CN(C)CCOC(C)(c1ccccc1)c1ccccn1.O=C(O)CCC(=O)O` (stereo unspecified), the cytotoxicity call is reported as “inactive”. In the case of `C[C@@H]1CN([C@H](C)CO)C(=O)c2cccc(NC(=O)c3ccncc3)c2O[C@H]1CN(C)Cc1ccc2c(c1)OCO2`, the cytotoxicity call is reported as “inactive”. With `C[C@@H]1CCCCO[C@H](CN(C)C(=O)Cc2ccccc2)[C@H](C)CN([C@H](C)CO)C(=O)c2cc(NC(=O)Nc3ccc(F)cc3)ccc2O1` the cytotoxicity call was “inactive”. In the case of `CNCCC(Oc1ccc(C(F)(F)F)cc1)c1ccccc1.Cl` (stereo unspecified), the cytotoxicity call is reported as “active”. `Cn1cnc(S(=O)(=O)N[C@@H]2C=C[C@@H](CC(=O)Nc3ccccc3)O[C@@H]2CO)c1` was tested, and the cytotoxicity call was “inactive”. For `C[C@@H]1CN([C@@H](C)CO)C(=O)Cc2cc(NC(=O)Nc3cccc4ccccc34)ccc2O[C@@H]1CN(C)S(=O)(=O)c1ccc(F)cc1`, the cytotoxicity call was “inactive”. `CC(=O)C1CCC2C3CC=C4CC(OC(=O)CCC(=O)O)CCC4(C)C3CCC12C` (stereo unspecified) was tested, and the cytotoxicity call was “inactive”. `C[C@@H]1CCCCO[C@H](CN(C)S(=O)(=O)c2ccccc2)[C@@H](C)CN([C@H](C)CO)C(=O)c2cc(NC(=O)NC3CCCCC3)ccc2O1` was tested, and the cytotoxicity call was “inactive”. For `C[C@@H]1CN([C@H](C)CO)C(=O)Cc2cc(NS(=O)(=O)c3ccc(F)cc3)ccc2O[C@@H]1CN(C)Cc1ccc(Cl)c(Cl)c1`, the cytotoxicity call was “active”. For `COc1ccc(C(=O)O)cc1`, the cytotoxicity call was “inactive”. `C[C@H]1CN([C@@H](C)CO)C(=O)c2cc(NS(=O)(=O)c3ccc(Cl)cc3)ccc2O[C@H]1CN(C)Cc1ccc(Cl)c(Cl)c1` was tested, and the cytotoxicity call was “active”. With `C[C@H](CO)N1C[C@H](C)[C@H](CN(C)S(=O)(=O)c2ccc(F)cc2)Oc2c(NS(=O)(=O)c3ccc(F)cc3)cccc2C1=O` the cytotoxicity call was “inactive”. With `O=C(Nc1ccc(C(F)(F)F)cc1)Nc1ccc2c(c1)[C@H]1C[C@@H](CC(=O)N3CCc4ccccc4C3)O[C@@H](CO)[C@H]1O2` the cytotoxicity call was “inactive”. In the case of `C[C@@H]1CN([C@@H](C)CO)C(=O)c2cc(NC(=O)Nc3ccc(C(F)(F)F)cc3)ccc2O[C@@H](C)CCCCO[C@@H]1CN(C)Cc1ccc2c(c1)OCO2`, the cytotoxicity call is reported as “inactive”. For `C[C@H](CO)N1C[C@H](C)[C@H](CN(C)C(=O)Nc2ccc(C(F)(F)F)cc2)Oc2ccc(NC(=O)Cc3ccccc3)cc2CC1=O`, the cytotoxicity call was “inactive”. For `COc1ccc(cc1)CN1CC[C@]2(CC1)CN([C@H](CO)c1[nH]c3cc(ccc3c12)OC)C(=O)Nc1ccc(cc1)F`, the cytotoxicity call was “active”. With `COc1ccc2c3c([nH]c2c1)[C@@H](CO)N(CC1CCCC1)C[C@]13CCN(CC1)C(=O)Nc1cccc(c1)F` the cytotoxicity call was “inactive”. With `C[C@@H]1CN([C@H](C)CO)S(=O)(=O)c2ccc(C#CCN(C)C)cc2O[C@H]1CN(C)C(=O)CN(C)C` the cytotoxicity call was “inactive”. In the case of `CCN(CC)CCOc1ccc(Nc2ncc3cc(-c4c(Cl)cccc4Cl)c(=O)n(C)c3n2)cc1`, the cytotoxicity call is reported as “active”. In the case of `C[C@@H]1CN([C@@H](C)CO)C(=O)c2cccc(NC(=O)Nc3ccc4c(c3)OCO4)c2O[C@@H]1CN(C)C(=O)Nc1ccc(C(F)(F)F)cc1`, the cytotoxicity call is reported as “inactive”. For `C[C@H](CO)N1C[C@H](C)[C@H](CN(C)C(=O)Nc2cccc3ccccc23)OCCCC[C@H](C)Oc2ccc(NC(=O)C3CCCCC3)cc2C1=O`, the cytotoxicity call was “active”. With `CC(=O)O[C@@H]1[C@H](OC(C)=O)N(C(C)=O)C(=O)N1C(C)=O` the cytotoxicity call was “inactive”. For `CC(C)NC(=O)N(C)C[C@@H]1Oc2c(NC(=O)Nc3ccc4c(c3)OCO4)cccc2C(=O)N([C@@H](C)CO)C[C@@H]1C`, the cytotoxicity call was “inactive”. `CN(C)C(=O)C[C@@H]1CC[C@@H]2[C@@H](COc3ccc(NS(=O)(=O)c4cccc(F)c4)cc3C(=O)N2C)O1` was tested, and the cytotoxicity call was “inactive”. For `C[C@@H]1CCCCO[C@H](CN(C)C(=O)Nc2cccc3ccccc23)[C@@H](C)CN([C@@H](C)CO)C(=O)c2cc(NC(=O)Cc3ccccc3)ccc2O1`, the cytotoxicity call was “inactive”. For `CCC(C)C1OC2(C=CC1C)CC1CC(CC=C(C)C(OC3CC(OC)C(OC4CC(OC)C(O)C(C)O4)C(C)O3)C(C)C=CC=C3COC4C(OC)C(C)=CC(C(=O)O1)C34O)O2` (stereo unspecified), the cytotoxicity call was “active”. In the case of `C[C@@H]1CN([C@H](C)CO)C(=O)c2cc(NS(=O)(=O)c3cccs3)ccc2O[C@H]1CN(C)Cc1ccc(Oc2ccccc2)cc1`, the cytotoxicity call is reported as “inactive”. `O=S(=O)(NCC[C@H]1CC[C@@H](NS(=O)(=O)c2ccccc2Cl)[C@H](CO)O1)c1ccc(F)cc1` was tested, and the cytotoxicity call was “inactive”. With `COCCNC(=O)C[C@H]1CC[C@@H]2[C@H](COC[C@@H](O)CN2C(=O)Nc2ccccc2OC)O1` the cytotoxicity call was “inactive”. `CN(C)CCc1cc(Br)c(OCCCNC(=O)/C=C/c2cc(Br)c(OCCN3CCCC3)c(Br)c2)c(Br)c1` was tested, and the cytotoxicity call was “active”. For `C[S+](CC[C@H](N)C(=O)O)C[C@H]1O[C@@H](n2cnc3c(N)ncnc32)[C@H](O)[C@@H]1O` (stereo partly specified), the cytotoxicity call was “inactive”. `CO[C@H]1CN(C)C(=O)c2cc(NC(=O)Nc3cccc(Cl)c3)ccc2OC[C@@H](C)N(C(=O)Nc2c(C)noc2C)C[C@@H]1C` was tested, and the cytotoxicity call was “inactive”. In the case of `N#C/C(=N\O)C(=O)c1ccco1`, the cytotoxicity call is reported as “inactive”. In the case of `Oc1ccccc1CNc1ccc(C2CCCCC2)cc1`, the cytotoxicity call is reported as “inactive”. In the case of `Cc1noc(C)c1S(=O)(=O)Nc1ccc2c(c1)CC(=O)N([C@@H](C)CO)C[C@@H](C)[C@H](CN(C)Cc1ccccc1)O2`, the cytotoxicity call is reported as “inactive”. With `CCN(CCCCOC(=O)c1ccc(OC)c(OC)c1)C(C)Cc1ccc(OC)cc1.Cl` (stereo unspecified) the cytotoxicity call was “active”.
